A short description of test [1]: NCI Yeast Anticancer Drug Screen. Data for the rad50 strain (AID 155).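 Note: 0% = growth of vehicle-only cultures of the same strain.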 Conditions: S. cerevisiae rad50 strain growth inhibition, hits give high values. The method, boiled down:
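Genetically altered yeast (DNA repair pathway); compound treatment; growth inhibition vs vehicle ctrl.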

Test [2] is described as follows: NCI Yeast Anticancer Drug Screen. Data for the mec2-1 strain (AID 157). The conditions noted are these: S. cerevisiae mec2-1 strain, hits give high values. In a few lines:
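Each compound was tested on mec2-1 yeast, a strain altered in DNA damage repair or cell cycle control. Growth inhibition is reported relative to vehicle.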

Test [3] is described as follows: NCI Yeast Anticancer Drug Screen. Data for the sgs1 mgt1 strain (AID 161).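 Note: 0% = growth of cultures given vehicle only.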 Conditions: S. cerevisiae sgs1 mgt1 strain, hits give high values. The method, boiled down:
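Genetically altered yeast, compound exposure, growth inhibition relative to vehicle.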

The nature of test [4]: NCI Yeast Anticancer Drug Screen. Data for the cln2 rad14 strain (AID 165).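 Note: 0% = growth equal to vehicle treated cultures.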 Conditions: S. cerevisiae cln2 rad14 strain, hits give high values. In a few lines:
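Test compounds were added to cln2 rad14 yeast cultures; inhibition of growth was then determined by comparison with vehicle treatment.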

Test [5] can be described thus: NCI Yeast Anticancer Drug Screen. Data for the bub3 strain (AID 167). Conditions: S. cerevisiae bub3 mutant strain, hits give high values. In a few lines:
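Yeast carrying a defined mutation is treated with each compound, and growth is compared with that of vehicle-exposed cells to give inhibition.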

Test [6] is described as follows: NCI Yeast Anticancer Drug Screen. Data for the mlh1 rad18 strain (AID 175). Conditions: S. cerevisiae mlh1 rad18 strain growth inhibition, hits give high values. In a few lines: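 Inhibition values reflect reduced growth of mutant yeast versus vehicle-treated controls following compound exposure; the mutations affect DNA damage repair.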
Setting [7] is: at 5.0 µM (retest, dose inferred, filed as 0.5).
Where [8] appears, read: at 50.0 µM (retest, dose inferred, filed as 5.0).

The structures appear in SMILES notation. About 79,000 compounds went through this panel and 15% of them were active in at least one assay; those are over-represented in the sample as a whole. Unmarked numbers belong to inactive results. Activity calls are given as the source filed them. Cut-off read from the data, not from the text of the source: active = growth inhibition above about 70%; inactive = the rest.

Take `CCCc1cc(=O)oc2c3c(c4c(c12)OC(C)(C)CC4)OC(C)[C@H](C)[C@@H]3O` (stereo not given in full): the growth inhibition in test [1] (setting [7]) was 36%; in test [1] (setting [8]), 90% (active); in test [1] (at 50.0 µM), 83.7% (active); in test [2] (setting [7]), 36%; in test [2] (setting [8]), 92% (active); in test [2] (at 50.0 µM), 85.6% (active). Further, the growth inhibition in test [3] (setting [7]) is 28%; in test [3] (setting [8]), 90% (active); in test [3] (at 50.0 µM), 80.2% (active); in test [4] (setting [7]), 27%; in test [4] (setting [8]) it was 93% (active); in test [4] (at 50.0 µM), 85.2% (active). The growth inhibition in test [5] (setting [7]) is 12%; in test [5] (setting [8]), 90% (active); in test [5] (at 50.0 µM), 80.1% (active); in test [6] (setting [7]) it was 31%; in test [6] (setting [8]), 94% (active); in test [6] (at 50.0 µM), 77% (active).

For `CCOC(=O)C1C(C(C)C)C2(C#N)C(=N)OC1(C)C2(C#N)C#N` (stereo not given), the growth inhibition was 15% in test [1] (setting [7]); 63% in test [1] (setting [8]); 44.8% in test [1] (at 50.0 µM); 6% in test [2] (setting [7]); 53% in test [2] (setting [8]); 52.2% in test [2] (at 50.0 µM). Moreover, the growth inhibition in test [3] (setting [7]) is 19%; in test [3] (setting [8]) it was 58%; in test [3] (at 50.0 µM), 49.8%; in test [4] (setting [7]) it was 6%; in test [4] (setting [8]) it was 37%; in test [4] (at 50.0 µM), 30.2%. Besides, the growth inhibition in test [5] (setting [7]) was 14%; in test [5] (setting [8]) it was 62%; in test [5] (at 50.0 µM), 39.5%; in test [6] (setting [7]) it was 18%; in test [6] (setting [8]), 72% (active); in test [6] (at 50.0 µM) it was 42.5%.

For the molecule `CC1(C)CCC[C@]2(C)[C@@H](C=O)C(C=O)=CC[C@@H]12`, the growth inhibition in test [1] (setting [7]) is 25%; in test [1] (setting [8]), 90% (active); in test [1] (at 50.0 µM), 91.3% (active); in test [2] (setting [7]), 23%; in test [2] (setting [8]), 96% (active); in test [2] (at 50.0 µM), 90.8% (active). The growth inhibition is 22% in test [3] (setting [7]); 84% (active) in test [3] (setting [8]); 88.4% (active) in test [3] (at 50.0 µM); 23% in test [4] (setting [7]); 81% (active) in test [4] (setting [8]); 90.2% (active) in test [4] (at 50.0 µM). Moreover, the growth inhibition in test [5] (setting [7]) was 19%; in test [5] (setting [8]) it was 88% (active); in test [5] (at 50.0 µM), 90.3% (active); in test [6] (setting [7]) it was 21%; in test [6] (setting [8]), 91% (active); in test [6] (at 50.0 µM) it was 86.9% (active).

With `COc1cccc(N=N/C(=N\NC(=O)c2cc(Br)ccc2O)c2ccc(N(CCC#N)CCC#N)cc2OC)c1`, the growth inhibition in test [1] (setting [7]) was 17%; in test [1] (setting [8]), 30%; in test [1] (at 50.0 µM), 72% (active); in test [2] (setting [7]), 22%; in test [2] (setting [8]) it was 35%; in test [2] (at 50.0 µM), 48.9%. The growth inhibition in test [3] (setting [7]) was -8%; in test [3] (setting [8]), 34%; in test [3] (at 50.0 µM) it was 34.5%; in test [4] (setting [7]), 0%; in test [4] (setting [8]), 19%; in test [4] (at 50.0 µM), 20.9%. In addition, the growth inhibition in test [5] (setting [7]) was -2%; in test [5] (setting [8]), 42%; in test [5] (at 50.0 µM) it was 39.4%; in test [6] (setting [7]), 26%; in test [6] (setting [8]) it was 43%; in test [6] (at 50.0 µM), 76.2% (active).

With `CCCCC(C=O)(C=C=C(C)C)CC` (stereo not given), the growth inhibition in test [1] (setting [7]) was -4%; in test [1] (setting [8]) it was 28%; in test [1] (at 50.0 µM) it was 51.4%; in test [2] (setting [7]) it was -2%; in test [2] (setting [8]) it was 0%; in test [2] (at 50.0 µM), 52.1%. In addition, the growth inhibition in test [3] (setting [7]) was 0%; in test [3] (setting [8]) it was 35%; in test [3] (at 50.0 µM), 61.3%; in test [4] (setting [7]), -7%; in test [4] (setting [8]), 26%; in test [4] (at 50.0 µM), 36.4%. Moreover, the growth inhibition in test [5] (setting [7]) is -13%; in test [5] (setting [8]), 2%; in test [5] (at 50.0 µM), 66.3%; in test [6] (setting [7]) it was -32%; in test [6] (setting [8]), -4%; in test [6] (at 50.0 µM), 16.9%.

As to `CCCCCCCCCCCC1=NCCCN1CCCC`, the growth inhibition in test [1] (setting [7]) is 10%; in test [1] (setting [8]), 99% (active); in test [1] (at 50.0 µM), 88.3% (active); in test [2] (setting [7]) it was 0%; in test [2] (setting [8]) it was 99% (active); in test [2] (at 50.0 µM), 99.2% (active). The growth inhibition in test [3] (setting [7]) is 26%; in test [3] (setting [8]), 100% (active); in test [3] (at 50.0 µM), 84.3% (active); in test [4] (setting [7]), 4%; in test [4] (setting [8]), 99% (active); in test [4] (at 50.0 µM), 72% (active). Besides, the growth inhibition is 22% in test [5] (setting [7]); 100% (active) in test [5] (setting [8]); 98.7% (active) in test [5] (at 50.0 µM); 28% in test [6] (setting [7]); 99% (active) in test [6] (setting [8]); 95.3% (active) in test [6] (at 50.0 µM).

`CC1C(c2ccccc2)OCCN1C(=S)Nc1ccc(S(=O)(=O)N2CCCCC2)cc1` (stereo not given): the growth inhibition in test [1] (setting [7]) was 46%; in test [1] (setting [8]), 86% (active); in test [1] (at 50.0 µM), 85.4% (active); in test [2] (setting [7]) it was 46%; in test [2] (setting [8]), 84% (active); in test [2] (at 50.0 µM), 89.2% (active). The growth inhibition is 65% in test [3] (setting [7]); 97% (active) in test [3] (setting [8]); 91.5% (active) in test [3] (at 50.0 µM); 62% in test [4] (setting [7]); 96% (active) in test [4] (setting [8]); 89.7% (active) in test [4] (at 50.0 µM). Also, the growth inhibition is 73% (active) in test [5] (setting [7]); 96% (active) in test [5] (setting [8]); 90.1% (active) in test [5] (at 50.0 µM); 43% in test [6] (setting [7]); 88% (active) in test [6] (setting [8]); 86.4% (active) in test [6] (at 50.0 µM).

Take `Cc1nnc(N/N=C/c2ccc([N+](=O)[O-])o2)[nH]c1=O`: the growth inhibition is -5% in test [1] (setting [7]); 36% in test [1] (setting [8]); 59.1% in test [1] (at 50.0 µM); 6% in test [2] (setting [7]); 68% in test [2] (setting [8]); 65.2% in test [2] (at 50.0 µM). Moreover, the growth inhibition is -2% in test [3] (setting [7]); 75% (active) in test [3] (setting [8]); 47.5% in test [3] (at 50.0 µM); 6% in test [4] (setting [7]); 42% in test [4] (setting [8]); 85.2% (active) in test [4] (at 50.0 µM). For the same molecule, the growth inhibition in test [5] (setting [7]) is -9%; in test [5] (setting [8]), 62%; in test [5] (at 50.0 µM), 81% (active); in test [6] (setting [7]), 8%; in test [6] (setting [8]), 80% (active); in test [6] (at 50.0 µM), 71% (active).

As for `Oc1ccc2c(c1)CCc1ccccc1-2`, the growth inhibition in test [1] (setting [7]) was 37%; in test [1] (setting [8]), 98% (active); in test [1] (at 50.0 µM), 95.6% (active); in test [2] (setting [7]) it was 36%; in test [2] (setting [8]), 98% (active); in test [2] (at 50.0 µM) it was 75.5% (active). Further, the growth inhibition is 11% in test [3] (setting [7]); 88% (active) in test [3] (setting [8]); 95.8% (active) in test [3] (at 50.0 µM); 1% in test [4] (setting [7]); 98% (active) in test [4] (setting [8]); 99.2% (active) in test [4] (at 50.0 µM). Besides, the growth inhibition is 83% (active) in test [5] (setting [7]); 99% (active) in test [5] (setting [8]); 98.8% (active) in test [5] (at 50.0 µM); 75% (active) in test [6] (setting [7]); 98% (active) in test [6] (setting [8]); 99.5% (active) in test [6] (at 50.0 µM).

Consider `Cc1cc2cccnc2c2ncccc12`, for which the growth inhibition was 34% in test [1] (setting [7]); 98% (active) in test [1] (setting [8]); 99% (active) in test [1] (at 50.0 µM); 9% in test [2] (setting [7]); 99% (active) in test [2] (setting [8]); 99.2% (active) in test [2] (at 50.0 µM). The growth inhibition in test [3] (setting [7]) was 5%; in test [3] (setting [8]) it was 98% (active); in test [3] (at 50.0 µM), 99.1% (active); in test [4] (setting [7]), -9%; in test [4] (setting [8]), 98% (active); in test [4] (at 50.0 µM), 97.5% (active). Moreover, the growth inhibition in test [5] (setting [7]) is 21%; in test [5] (setting [8]) it was 99% (active); in test [5] (at 50.0 µM) it was 99.3% (active); in test [6] (setting [7]) it was 25%; in test [6] (setting [8]) it was 99% (active); in test [6] (at 50.0 µM), 98.7% (active).

For the origin of these results see PubChem BioAssay (NCI).
